Assay results: PubChem BioAssay (Tox21)
Inconclusive results are not listed. Calls of active or inactive are those of the source. Calls follow the shape of the full dose curve.

Assay: cAMP Responsive Elements (CRE) small molecule agonists, cell-based qHTS assay (AID 1963590)
Conditions: CRE-bla HEK293T, beta-lactamase FRET ratio, 3 h; series mostly up to 92.4 µM; activation: at the top concentration
Source text: U.S. Tox21 Program National Center for Advancing Translational Sciences [NCATS] Division of Preclinical Innovation [DPI] U.S. Environmental Protection Agency [EPA] National Institutes of Environmental Health Sciences [NIEHS] National Toxicology Program [NTP] U.S. Food and Drug Administration [FDA] Tox21 Assay Overview: CREB (cyclic-AMP Responsive Element Binding Protein) is a cellular transcription factor. It binds to certain DNA sequences called cAMP Responsive Elements (CRE) and regulates the transcription of the genes. […] This cell line can be used to find agonists/antagonists of the cyclic AMP signaling pathway. The activation of the report gene under culture conditions can be detected by fluorescence intensity. This cell line has been used to screen the Tox21 10K compound library to identify agonists that induce oxidative stress.
Tox21 Assay Protocol Summary: CRE-bla Hek 293T cells were suspended in assay medium (DMEM containing 10% dialyzed FBS, 0.1 mM NEAA, 1 mM sodium pyruvate and 25 mM HEPES) and dispensed at 2,000 cells/5 uL /well into 1536-well black wall/clear bottom plates using a Multidrop Combi (ThermoFisher Scientific, Waltham, MA) dispenser. After the assay plates were incubated at 37 C/5% CO2 for 18 hrs, 23 nL of compounds dissolved in DMSO, positive controls or DMSO only was transferred to the assay plate by a pintool workstation (Kalypsys, San Diego, CA). After the plates were incubated at 37 C/5% CO2 for 3 hrs, 1 uL of LiveBLAzer B/G FRET substrate (Invitrogen, Carlsbad, CA) was added to each well using Bioraptr Flying Reagent Dispenser (FRD, Aurora Discovery, San Diego, CA). The plates were incubated at room temperature for 2 h.
% is scaled to controls: 0 for no effect and ±100 for the full control effect.

Row | Compound | activation
1 | COc1cc2c(cc1OC)C(=O)CC2 | 0.0262% [at 42.5 µM] (inactive)
2 | Nc1ccc(C(=O)O)c(O)c1 | 0.148% [at 42.5 µM] (inactive)
3 | COc1ccccc1OCC(O)CN1CCN(CC(=O)Nc2c(C)cccc2C)CC1 (stereo not given) | 4.72% [at 42.5 µM] (inactive)
4 | C/C=C/C(=O)CC | -0.284% [at 19 µM] (inactive)
5 | COc1ccc(-n2nc(CCC(=O)N(C)O)cc2-c2ccc(Cl)cc2)cc1 | 9.91% [at 42.5 µM] (inactive)
6 | CC(C)CCOC(=O)CC(C)C | -0.862% (inactive)
7 | O=C(O)/C=C/c1ccc(/C=C/C(=O)O)cc1 | -0.102% [at 42.5 µM] (inactive)
8 | NC(=O)CC[C@@H]1NC(=O)[C@H](Cc2ccccc2)NC(=O)[C@H](Cc2ccc(O)cc2)NC(=O)CCSSC[C@@H](C(=O)N2CCC[C@H]2C(=O)N[C@@H](CCCN=C(N)N)C(=O)NCC(N)=O)NC(=O)[C@H](CC(N)=O)NC1=O | -0.0944% [at 42.5 µM] (inactive)
9 | O=c1[nH]c(=O)c2[nH]c(=O)[nH]c2[nH]1 | 1.51% [at 8.39 µM] (inactive)
10 | C=CC(C)C#N (stereo not given) | 0.475% (inactive)
11 | Oc1ccccc1C=NCc1ccccc1 | 0.818% [at 42.5 µM] (inactive)
12 | Cc1c(Cn2ccnc2)c2ccccc2n1CCC(=O)O | 0.322% [at 42.5 µM] (inactive)
13 | CN(C)CCc1c[nH]c2ccc(CS(=O)(=O)N3CCCC3)cc12 | 0.426% [at 42.5 µM] (inactive)
14 | Oc1cc(O)c(Cl)cc1Cl | -1.36% (inactive)
15 | C(=C/c1ccccc1)/c1ccccc1 | -0.608% (inactive)
16 | Clc1ccnc(Cl)n1 | -0.605% (inactive)
17 | Oc1cccc2cc3cccc(O)c3c(O)c12 | 0.462% (inactive)
18 | N=C(N)c1ccc(OCCCOc2ccc(C(=N)N)cc2)cc1 | -0.277% [at 42.5 µM] (inactive)
19 | C=C(C)c1ccccc1 | 0.112% (inactive)
20 | Cc1ccc(CCn2c3c(c4cc(Cl)ccc42)CN(C)CC3)cn1 | -0.13% [at 42.5 µM] (inactive)

Row | Compound | activation
21 | CC(C)Oc1ccccc1O | 1.02% (inactive)
22 | CCCCCCCCOS(=O)(=O)O | -0.0071% (inactive)
23 | C[N+](C)(C)CCOC(=O)CCC(=O)OCC[N+](C)(C)C | 0.601% [at 42.5 µM] (inactive)
24 | C#CC(C)(CC)OC(=O)c1ccccc1C(=O)O (stereo not given) | 0.0319% [at 42.5 µM] (inactive)
25 | CCCCCCC | -1.76% (inactive)
26 | CC1=CC[C@H](C(C)C)C=C1 | -2.53% (inactive)
27 | Cc1occc(=O)c1OC(=O)C(C)C | -0.551% (inactive)
28 | C#CCN[C@@H]1CCc2ccccc21 | -1.27% [at 42.5 µM] (inactive)
29 | CC(C)(C)NSc1nc2ccccc2s1 | 3.92% (inactive)
30 | OC(CCCN1CCCCC1)(c1ccccc1)c1ccccc1 | -0.209% [at 42.5 µM] (inactive)
31 | Cc1cc2c(cc1S(N)(=O)=O)S(=O)(=O)CCC2 | 0.207% [at 42.5 µM] (inactive)
32 | CCCC(C)C=O (stereo not given) | 0.176% (inactive)
33 | [O]=[Mo](=[O])=[O] | 0.435% [at 19 µM] (inactive)
34 | CCCCOCCOC(=O)CCCCCCCCC(=O)OCCOCCCC | -3.35% (inactive)
35 | CCCCCCC(CO)CCCC (stereo not given) | 0.56% (inactive)
36 | C=C(C)C1CC=C(C)C(O)C1 (stereo not given) | 1.91% (inactive)
37 | OCCN1CN(CCO)CN(CCO)C1 | -0.135% (inactive)
38 | CCCCCCCCCOC(C)=O | -1.02% (inactive)
39 | COc1ccc(CCN(C)CCCC(C#N)(c2cc(OC)c(OC)c(OC)c2)C(C)C)cc1OC (stereo not given) | 0.56% [at 42.5 µM] (inactive)
40 | c1ccc(CCNc2nc(-c3ccccc3)cs2)cc1 | -0.0414% [at 42.5 µM] (inactive)
